# Laboratory results as given in ChEMBL document CHEMBL1961873, “Compounds: GSK PKIS; Assays: Nanosyn kinase panel” (2012).
# Experiments:
# [1] = biological target: T1, Tyrosine-protein kinase ITK/TSK (Homo sapiens) (UniProt Q08881); settings: at 1 µM;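 also: values are mean percent inhibition of ITK from the GSK PKIS screen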
# T1 sequence (whole entry): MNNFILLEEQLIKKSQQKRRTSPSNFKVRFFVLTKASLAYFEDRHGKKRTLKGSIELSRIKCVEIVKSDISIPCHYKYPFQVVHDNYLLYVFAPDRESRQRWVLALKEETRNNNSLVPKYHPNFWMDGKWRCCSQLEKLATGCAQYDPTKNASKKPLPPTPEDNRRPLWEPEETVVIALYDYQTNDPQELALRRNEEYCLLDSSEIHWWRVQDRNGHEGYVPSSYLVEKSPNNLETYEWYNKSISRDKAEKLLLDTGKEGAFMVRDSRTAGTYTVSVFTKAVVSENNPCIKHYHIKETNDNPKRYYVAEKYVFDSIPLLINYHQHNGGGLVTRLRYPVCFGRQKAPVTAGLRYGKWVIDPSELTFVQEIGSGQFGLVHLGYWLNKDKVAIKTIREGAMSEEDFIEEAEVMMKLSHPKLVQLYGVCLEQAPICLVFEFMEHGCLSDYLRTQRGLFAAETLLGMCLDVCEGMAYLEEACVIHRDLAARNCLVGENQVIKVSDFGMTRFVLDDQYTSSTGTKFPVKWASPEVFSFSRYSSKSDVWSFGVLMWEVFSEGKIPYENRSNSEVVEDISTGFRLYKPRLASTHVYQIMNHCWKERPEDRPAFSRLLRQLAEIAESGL
# [2] = biological target: Tyrosine-protein kinase JAK1 (Homo sapiens) (UniProt P23458); settings: at 0.1 µM
# [3] = biological target: Tyrosine-protein kinase JAK1 (Homo sapiens) (UniProt P23458); settings: at 1 µM
# [4] = biological target: Tyrosine-protein kinase JAK2 (Homo sapiens) (UniProt O60674); settings: at 0.1 µM
# [5] = biological target: Tyrosine-protein kinase JAK2 (Homo sapiens) (UniProt O60674); settings: at 1 µM
# [6] = biological target: T2, Tyrosine-protein kinase JAK3 (Homo sapiens) (UniProt P52333); settings: at 0.1 µM
# T2 sequence (whole entry): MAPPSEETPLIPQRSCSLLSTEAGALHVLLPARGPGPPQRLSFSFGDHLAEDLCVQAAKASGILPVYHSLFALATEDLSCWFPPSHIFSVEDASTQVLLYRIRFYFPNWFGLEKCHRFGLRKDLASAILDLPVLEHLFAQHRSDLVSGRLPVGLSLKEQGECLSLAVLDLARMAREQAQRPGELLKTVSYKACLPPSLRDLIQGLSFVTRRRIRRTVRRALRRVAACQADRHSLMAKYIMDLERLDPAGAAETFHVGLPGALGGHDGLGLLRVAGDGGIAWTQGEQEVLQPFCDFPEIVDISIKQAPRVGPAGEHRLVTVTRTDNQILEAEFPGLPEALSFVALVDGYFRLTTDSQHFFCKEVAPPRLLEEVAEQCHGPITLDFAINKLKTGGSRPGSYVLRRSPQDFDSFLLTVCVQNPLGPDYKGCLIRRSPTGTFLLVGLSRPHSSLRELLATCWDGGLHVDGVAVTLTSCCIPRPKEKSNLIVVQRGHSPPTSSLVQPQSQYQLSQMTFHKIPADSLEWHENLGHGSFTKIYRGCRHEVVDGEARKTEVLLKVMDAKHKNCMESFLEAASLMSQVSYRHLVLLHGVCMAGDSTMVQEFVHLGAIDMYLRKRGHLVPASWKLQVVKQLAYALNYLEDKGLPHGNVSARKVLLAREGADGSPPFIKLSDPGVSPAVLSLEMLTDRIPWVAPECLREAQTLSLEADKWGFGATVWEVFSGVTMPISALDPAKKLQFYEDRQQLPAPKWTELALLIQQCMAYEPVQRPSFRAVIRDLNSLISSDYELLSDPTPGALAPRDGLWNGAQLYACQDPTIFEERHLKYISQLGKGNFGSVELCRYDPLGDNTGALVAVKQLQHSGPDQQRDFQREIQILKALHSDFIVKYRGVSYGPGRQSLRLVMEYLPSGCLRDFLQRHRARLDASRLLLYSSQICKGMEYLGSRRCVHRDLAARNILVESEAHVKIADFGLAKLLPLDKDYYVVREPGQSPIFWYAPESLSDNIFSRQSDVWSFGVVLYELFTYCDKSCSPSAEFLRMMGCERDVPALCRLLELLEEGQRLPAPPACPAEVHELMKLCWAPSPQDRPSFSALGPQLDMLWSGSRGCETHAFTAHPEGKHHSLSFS
# [7] = biological target: T2, Tyrosine-protein kinase JAK3 (Homo sapiens); settings: at 1 µM
# [8] = biological target: Vascular endothelial growth factor receptor 2 (Homo sapiens) (UniProt P35968); settings: at 0.1 µM
# [9] = biological target: Vascular endothelial growth factor receptor 2 (Homo sapiens) (UniProt P35968); settings: at 1 µM
# [10] = biological target: Mast/stem cell growth factor receptor Kit (Homo sapiens) (UniProt P10721); settings: at 0.1 µM
# [11] = biological target: Mast/stem cell growth factor receptor Kit (Homo sapiens) (UniProt P10721); settings: at 1 µM
# [12] = test system: Mast/stem cell growth factor receptor Kit (Homo sapiens), P10721 [D816V]; settings: at 0.1 µM
# [13] = test system: Mast/stem cell growth factor receptor Kit (Homo sapiens), P10721 [D816V]; settings: at 1 µM
# [14] = test system: Mast/stem cell growth factor receptor Kit (Homo sapiens), P10721 [T670I]; settings: at 0.1 µM
# [15] = test system: Mast/stem cell growth factor receptor Kit (Homo sapiens), P10721 [T670I]; settings: at 1 µM
# [16] = test system: Mast/stem cell growth factor receptor Kit (Homo sapiens), P10721 [V560G]; settings: at 0.1 µM
# [17] = test system: Mast/stem cell growth factor receptor Kit (Homo sapiens), P10721 [V560G]; settings: at 1 µM
# [18] = biological target: Tyrosine-protein kinase Lck (Homo sapiens) (UniProt P06239); settings: at 0.1 µM
# [19] = biological target: Tyrosine-protein kinase Lck (Homo sapiens) (UniProt P06239); settings: at 1 µM
# [20] = biological target: Leukocyte tyrosine kinase receptor (Homo sapiens) (UniProt P29376); settings: at 0.1 µM
# Chain of Leukocyte tyrosine kinase receptor (Homo sapiens) (P29376 whole entry): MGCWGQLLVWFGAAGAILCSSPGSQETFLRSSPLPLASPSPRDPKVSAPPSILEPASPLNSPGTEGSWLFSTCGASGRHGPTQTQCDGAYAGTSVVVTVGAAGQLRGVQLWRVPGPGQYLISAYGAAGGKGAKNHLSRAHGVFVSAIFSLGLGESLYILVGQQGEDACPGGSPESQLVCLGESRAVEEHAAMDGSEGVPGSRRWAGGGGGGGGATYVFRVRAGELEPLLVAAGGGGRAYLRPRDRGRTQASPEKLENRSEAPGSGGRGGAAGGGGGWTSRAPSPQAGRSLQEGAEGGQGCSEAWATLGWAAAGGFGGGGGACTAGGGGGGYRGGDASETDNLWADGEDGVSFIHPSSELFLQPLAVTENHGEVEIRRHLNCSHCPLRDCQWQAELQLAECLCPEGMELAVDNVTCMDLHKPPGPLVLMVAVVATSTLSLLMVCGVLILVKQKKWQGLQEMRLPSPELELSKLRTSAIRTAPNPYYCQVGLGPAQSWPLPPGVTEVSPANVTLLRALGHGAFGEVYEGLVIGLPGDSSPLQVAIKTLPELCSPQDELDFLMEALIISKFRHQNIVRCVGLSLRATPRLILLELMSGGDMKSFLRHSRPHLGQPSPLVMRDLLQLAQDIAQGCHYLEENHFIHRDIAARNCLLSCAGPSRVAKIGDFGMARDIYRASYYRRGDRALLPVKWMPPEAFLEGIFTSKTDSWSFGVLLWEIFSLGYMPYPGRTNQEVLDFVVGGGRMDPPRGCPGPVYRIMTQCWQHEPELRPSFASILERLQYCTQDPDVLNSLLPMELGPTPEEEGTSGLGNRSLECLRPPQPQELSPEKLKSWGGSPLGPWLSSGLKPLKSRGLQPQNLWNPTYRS
# Chain of Tyrosine-protein kinase JAK1 (Homo sapiens) (P23458 whole entry): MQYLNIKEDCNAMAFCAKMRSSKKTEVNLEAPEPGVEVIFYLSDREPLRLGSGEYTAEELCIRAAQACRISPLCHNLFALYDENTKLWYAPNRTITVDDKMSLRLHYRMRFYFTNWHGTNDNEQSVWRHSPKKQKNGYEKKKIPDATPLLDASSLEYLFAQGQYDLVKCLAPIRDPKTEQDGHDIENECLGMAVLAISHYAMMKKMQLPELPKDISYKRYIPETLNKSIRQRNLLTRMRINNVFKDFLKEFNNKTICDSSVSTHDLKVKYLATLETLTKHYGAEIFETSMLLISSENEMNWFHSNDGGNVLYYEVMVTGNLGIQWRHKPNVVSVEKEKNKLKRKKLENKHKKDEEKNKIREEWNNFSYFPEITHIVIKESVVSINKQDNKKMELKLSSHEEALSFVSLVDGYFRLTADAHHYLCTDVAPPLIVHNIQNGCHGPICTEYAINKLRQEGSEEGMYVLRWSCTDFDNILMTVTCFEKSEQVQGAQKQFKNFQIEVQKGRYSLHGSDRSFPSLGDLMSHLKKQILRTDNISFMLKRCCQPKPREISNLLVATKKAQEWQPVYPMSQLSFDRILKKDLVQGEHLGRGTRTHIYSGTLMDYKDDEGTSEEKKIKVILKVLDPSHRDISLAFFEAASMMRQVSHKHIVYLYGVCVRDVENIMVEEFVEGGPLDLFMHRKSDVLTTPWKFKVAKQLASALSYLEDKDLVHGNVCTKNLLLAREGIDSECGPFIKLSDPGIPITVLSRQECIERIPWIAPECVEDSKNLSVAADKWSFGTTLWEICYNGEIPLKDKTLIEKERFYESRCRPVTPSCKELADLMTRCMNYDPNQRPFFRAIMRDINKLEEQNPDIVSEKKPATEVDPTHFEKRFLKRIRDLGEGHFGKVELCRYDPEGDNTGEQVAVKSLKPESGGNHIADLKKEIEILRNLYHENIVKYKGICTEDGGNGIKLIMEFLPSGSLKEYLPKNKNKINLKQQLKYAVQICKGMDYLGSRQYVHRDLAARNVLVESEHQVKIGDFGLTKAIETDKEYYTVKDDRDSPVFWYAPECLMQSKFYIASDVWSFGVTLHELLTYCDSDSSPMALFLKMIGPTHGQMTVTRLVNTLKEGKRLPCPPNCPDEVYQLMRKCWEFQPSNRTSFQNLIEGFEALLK
# Chain of Mast/stem cell growth factor receptor Kit (Homo sapiens) (P10721 whole entry): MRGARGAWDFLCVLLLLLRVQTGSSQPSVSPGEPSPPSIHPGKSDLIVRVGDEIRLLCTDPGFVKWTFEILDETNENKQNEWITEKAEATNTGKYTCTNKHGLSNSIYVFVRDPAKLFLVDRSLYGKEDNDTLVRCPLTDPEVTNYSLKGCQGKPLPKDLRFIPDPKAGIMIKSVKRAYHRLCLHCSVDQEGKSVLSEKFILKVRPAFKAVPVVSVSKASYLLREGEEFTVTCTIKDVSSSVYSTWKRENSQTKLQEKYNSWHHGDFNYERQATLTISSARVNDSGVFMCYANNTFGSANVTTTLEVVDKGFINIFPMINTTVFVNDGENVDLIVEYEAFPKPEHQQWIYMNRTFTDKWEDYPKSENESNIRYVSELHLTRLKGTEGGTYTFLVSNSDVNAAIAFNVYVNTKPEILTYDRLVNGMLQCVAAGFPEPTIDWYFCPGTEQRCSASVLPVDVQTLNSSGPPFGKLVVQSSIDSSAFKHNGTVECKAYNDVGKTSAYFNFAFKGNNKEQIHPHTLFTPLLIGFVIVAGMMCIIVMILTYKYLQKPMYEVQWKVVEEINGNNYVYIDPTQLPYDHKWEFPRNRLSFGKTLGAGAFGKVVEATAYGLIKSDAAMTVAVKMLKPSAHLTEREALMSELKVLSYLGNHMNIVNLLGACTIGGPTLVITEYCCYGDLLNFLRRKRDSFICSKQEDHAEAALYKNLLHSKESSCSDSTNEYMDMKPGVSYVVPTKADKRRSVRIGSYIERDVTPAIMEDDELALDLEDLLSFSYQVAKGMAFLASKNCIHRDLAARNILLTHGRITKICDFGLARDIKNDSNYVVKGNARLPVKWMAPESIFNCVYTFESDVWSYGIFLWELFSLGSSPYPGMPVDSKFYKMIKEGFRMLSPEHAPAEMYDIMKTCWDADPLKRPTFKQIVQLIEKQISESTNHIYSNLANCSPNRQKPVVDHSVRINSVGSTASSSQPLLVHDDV
# Chain of Mast/stem cell growth factor receptor Kit (Homo sapiens), P10721 [T670I] (P10721 whole entry T670I): as the sequence (P10721 whole entry) above, with T670I counted along it
# Chain of Mast/stem cell growth factor receptor Kit (Homo sapiens), P10721 [D816V] (P10721 whole entry D816V): as the sequence (P10721 whole entry) above, with D816V counted along it
# Chain of Vascular endothelial growth factor receptor 2 (Homo sapiens) (P35968 whole entry): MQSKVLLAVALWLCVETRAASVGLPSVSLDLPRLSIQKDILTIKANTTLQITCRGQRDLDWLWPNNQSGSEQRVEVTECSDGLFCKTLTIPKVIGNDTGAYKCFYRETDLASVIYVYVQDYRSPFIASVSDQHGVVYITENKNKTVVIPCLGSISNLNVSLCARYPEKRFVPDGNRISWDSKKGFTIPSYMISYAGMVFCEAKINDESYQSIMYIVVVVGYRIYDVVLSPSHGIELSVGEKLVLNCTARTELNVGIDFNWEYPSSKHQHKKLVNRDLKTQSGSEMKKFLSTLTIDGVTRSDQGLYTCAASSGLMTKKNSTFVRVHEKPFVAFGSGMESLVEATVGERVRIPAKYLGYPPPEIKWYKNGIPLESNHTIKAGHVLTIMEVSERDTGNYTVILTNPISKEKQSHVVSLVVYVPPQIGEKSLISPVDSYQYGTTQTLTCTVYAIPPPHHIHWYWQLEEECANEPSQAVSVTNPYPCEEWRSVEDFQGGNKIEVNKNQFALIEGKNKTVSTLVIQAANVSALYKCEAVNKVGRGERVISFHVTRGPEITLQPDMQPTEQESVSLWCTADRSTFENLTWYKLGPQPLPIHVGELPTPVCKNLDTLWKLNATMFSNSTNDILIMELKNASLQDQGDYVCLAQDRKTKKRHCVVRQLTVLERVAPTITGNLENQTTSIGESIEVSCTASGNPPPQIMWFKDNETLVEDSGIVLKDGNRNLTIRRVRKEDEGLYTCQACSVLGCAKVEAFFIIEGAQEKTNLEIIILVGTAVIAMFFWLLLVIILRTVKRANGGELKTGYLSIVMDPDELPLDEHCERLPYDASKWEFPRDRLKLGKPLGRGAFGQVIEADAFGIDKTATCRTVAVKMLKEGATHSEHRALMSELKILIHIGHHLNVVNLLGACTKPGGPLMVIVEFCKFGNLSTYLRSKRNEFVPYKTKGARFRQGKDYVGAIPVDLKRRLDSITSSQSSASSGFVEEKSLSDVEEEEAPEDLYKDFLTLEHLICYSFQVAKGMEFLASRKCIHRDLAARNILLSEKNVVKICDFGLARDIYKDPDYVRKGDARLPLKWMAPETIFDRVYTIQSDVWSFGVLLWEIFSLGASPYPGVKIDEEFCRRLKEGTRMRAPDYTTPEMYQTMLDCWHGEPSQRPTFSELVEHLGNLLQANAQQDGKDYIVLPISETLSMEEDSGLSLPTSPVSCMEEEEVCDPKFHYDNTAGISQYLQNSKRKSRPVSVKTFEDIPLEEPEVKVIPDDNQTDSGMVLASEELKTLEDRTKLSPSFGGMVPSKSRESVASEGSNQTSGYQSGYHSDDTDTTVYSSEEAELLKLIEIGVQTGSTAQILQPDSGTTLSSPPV
# Chain of Mast/stem cell growth factor receptor Kit (Homo sapiens), P10721 [V560G] (P10721 whole entry V560G): as the sequence (P10721 whole entry) above, with V560G counted along it
# Chain of Tyrosine-protein kinase Lck (Homo sapiens) (P06239 2-509 limits assumed): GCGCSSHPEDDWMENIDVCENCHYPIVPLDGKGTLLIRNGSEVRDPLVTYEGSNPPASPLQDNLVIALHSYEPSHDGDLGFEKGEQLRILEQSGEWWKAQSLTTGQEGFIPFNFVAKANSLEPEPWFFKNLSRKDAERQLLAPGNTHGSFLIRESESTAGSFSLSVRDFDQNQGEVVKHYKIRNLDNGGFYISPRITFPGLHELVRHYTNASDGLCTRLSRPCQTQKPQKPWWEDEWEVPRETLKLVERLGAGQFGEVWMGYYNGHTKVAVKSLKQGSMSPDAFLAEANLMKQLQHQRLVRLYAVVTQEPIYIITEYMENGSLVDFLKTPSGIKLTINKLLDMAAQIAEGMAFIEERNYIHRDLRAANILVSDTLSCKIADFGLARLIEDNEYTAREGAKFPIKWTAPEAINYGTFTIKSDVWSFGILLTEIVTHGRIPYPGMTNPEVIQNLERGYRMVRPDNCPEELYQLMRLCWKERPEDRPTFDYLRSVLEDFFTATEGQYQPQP
SMILES,inhibition [1],inhibition [2],inhibition [3],inhibition [4],inhibition [5],inhibition [6],inhibition [7],inhibition [8],inhibition [9],inhibition [10],inhibition [11],inhibition [12],inhibition [13],inhibition [14],inhibition [15],inhibition [16],inhibition [17],inhibition [18],inhibition [19],inhibition [20]
C[C@@H](Oc1cc(-n2cnc3ccc(OCC4CCN(C)CC4)cc32)sc1C(N)=O)c1ccccc1Cl,3.2%,8.98%,6.05%,1.61%,2.26%,-1.46%,29.3%,7.07%,36.4%,5.23%,8.33%,5.13%,8.23%,0.47%,5.37%,-4.48%,0.38%,7.42%,29.8%,4.38%
Fc1ccc(-c2ncn(C3CCNCC3)c2-c2ccnc(Oc3ccc4c(c3)OCO4)n2)cc1,3.21%,3.3%,4.29%,0.42%,1.47%,-2.3%,-2.01%,9.3%,12.5%,7.99%,9.68%,4.71%,5.2%,3.24%,3.64%,-1.09%,-0.53%,3.98%,8.64%,3.89%
CN1CCN(CCCNc2nc3ccc(Oc4ccc(NC(=O)Nc5cc(C(F)(F)F)ccc5F)cc4)cc3[nH]2)CC1,-1.94%,6.45%,1.78%,3.76%,6.4%,-2.58%,0.29%,38.6%,71.9%,48.5%,91.9%,-2.19%,0.02%,11.5%,70.1%,31.6%,76.6%,-1.91%,7.95%,-0.24%
O=C1NC(=O)C(c2cccc(Cl)c2)=C1Nc1ccc(Cl)c(C(=O)O)c1,0.9%,4.75%,13.7%,0.64%,0.7%,-0.9%,9.29%,6.04%,23.5%,6.54%,5.28%,1.8%,5.8%,2.83%,4.22%,1%,6.94%,1.82%,0.84%,2.51%
COc1cc(Nc2ncc(-c3ccccc3)o2)cc(OC)c1OC,2.92%,-8.6%,-0.54%,-0.76%,5.24%,-0.1%,12.7%,7.23%,48%,85.4%,98.7%,0.53%,0.05%,69.3%,94.8%,22.2%,80.4%,2.17%,25%,0.26%
NS(=O)(=O)c1ccc(Nc2cc(-c3ccc(O)c(F)c3)n[nH]2)cc1,12.4%,-7.43%,6.94%,-0.13%,-0.37%,0.11%,8.25%,4.49%,35.3%,20.9%,86.4%,-3.97%,-1.47%,-0.5%,20.2%,8.78%,55.9%,-0.68%,7.91%,-0.58%
COc1cccc(/C=N/Nc2ncnc3c2cnn3-c2cccc(OC)c2)c1,0.34%,1.61%,4.23%,3.55%,5.22%,-1.99%,-2.7%,5.88%,11.2%,6.67%,6.76%,2.28%,4.96%,1.91%,4.1%,3.55%,0.61%,2.18%,8.97%,5%
